Experiment [1] can be described thus: Her2 expression decrease, cell viability multiplex – SKBR3 breast tumor cells, AlphaScreen, ATP viability, primary screen (AID 461;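 active = Her2 level under about 52% in both replicate screens, with viability over 70% of control, limit read from the data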;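 for Her2 level: lower value means less Her2 protein in the cells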;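 for viability: percent of carrier control wells set as 100% viability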). The note with it: SKBR3 Her2 protein level, 18-24 h, measured here: SKBR3 viability, ATP luminescence, at 10 µM. In general terms: Alpha assays give light when donor and acceptor beads are brought close together.
The target of experiment [2] is Receptor tyrosine-protein kinase erbB-2 (Homo sapiens) (UniProt P04626). Described as above. The settings on record: 18-24 h, at 10 µM, stronger effect = lower value.
Receptor tyrosine-protein kinase erbB-2 (Homo sapiens), sequence (P04626 whole entry, looked up): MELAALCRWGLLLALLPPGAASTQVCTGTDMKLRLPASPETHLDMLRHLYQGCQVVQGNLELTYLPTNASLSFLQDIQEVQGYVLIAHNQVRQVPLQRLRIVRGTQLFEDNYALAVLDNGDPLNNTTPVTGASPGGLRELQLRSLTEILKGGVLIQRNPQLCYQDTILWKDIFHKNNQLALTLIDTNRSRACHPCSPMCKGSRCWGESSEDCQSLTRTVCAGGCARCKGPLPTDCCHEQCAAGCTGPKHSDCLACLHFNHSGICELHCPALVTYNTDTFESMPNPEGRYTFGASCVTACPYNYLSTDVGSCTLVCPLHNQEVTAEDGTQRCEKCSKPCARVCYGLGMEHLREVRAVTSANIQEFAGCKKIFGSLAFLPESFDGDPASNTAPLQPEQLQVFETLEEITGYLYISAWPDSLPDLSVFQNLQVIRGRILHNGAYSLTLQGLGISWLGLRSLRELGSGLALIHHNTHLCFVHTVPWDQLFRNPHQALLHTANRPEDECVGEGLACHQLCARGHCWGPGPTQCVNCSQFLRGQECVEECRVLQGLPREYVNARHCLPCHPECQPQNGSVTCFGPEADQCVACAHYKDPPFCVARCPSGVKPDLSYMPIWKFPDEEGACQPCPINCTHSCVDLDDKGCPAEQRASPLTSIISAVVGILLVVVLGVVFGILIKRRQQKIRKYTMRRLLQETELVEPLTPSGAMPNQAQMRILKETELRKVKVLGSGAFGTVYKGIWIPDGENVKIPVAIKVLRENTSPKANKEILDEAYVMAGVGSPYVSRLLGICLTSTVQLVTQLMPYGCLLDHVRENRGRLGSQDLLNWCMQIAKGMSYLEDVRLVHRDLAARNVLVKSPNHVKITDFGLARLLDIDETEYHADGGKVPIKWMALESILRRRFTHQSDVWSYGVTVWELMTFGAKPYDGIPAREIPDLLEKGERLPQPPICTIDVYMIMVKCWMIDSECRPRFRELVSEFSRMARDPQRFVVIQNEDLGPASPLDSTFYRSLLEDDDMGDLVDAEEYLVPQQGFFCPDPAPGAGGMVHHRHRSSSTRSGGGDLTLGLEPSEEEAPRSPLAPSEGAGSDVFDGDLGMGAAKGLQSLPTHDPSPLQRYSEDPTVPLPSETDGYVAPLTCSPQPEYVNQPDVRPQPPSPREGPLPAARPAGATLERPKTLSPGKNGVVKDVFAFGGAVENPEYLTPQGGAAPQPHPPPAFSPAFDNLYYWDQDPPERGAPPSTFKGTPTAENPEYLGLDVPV
Experiment [3] can be described thus: reduced viability of SK-BR-3 breast cancer cells – cell-based, 24 h, human, pilot screen (AID 572;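 active = viability at or below 10% of carrier control in both of two separate runs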;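 note: compound exposure lasted between 18 and 24 h rather than exactly 24 h; 100% = carrier-treated control wells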). The note with it: SK-BR-3 viability, CellTiter-Glo luminescence, at 10 µM, stronger effect = lower value. On the technique in general: In ATP-based viability assays light output follows the ATP content of the culture.
Experiment [4] in a line: HUVEC growth inhibition – cell-based, human, primary screen (AID 575;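 active = viability at or below 30% in both replicate assays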;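 note: 100% = median of untreated cell wells with 0.1% DMSO on each plate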). The settings on record: HUVEC proliferation, CellTiter-Glo luminescence, 72 h; at 10 µM; stronger effect = lower value.
Experiment [5] in a line: H69AR cell proliferation blockers – human, duplicate replicates, primary screen (AID 580;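 active = viability at or under a set limit in both replicates, limit being median viability minus 3 SD, cut at about 48% in these data, passing the limit was not always enough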;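 note: 100% = mean luminescence of untreated wells and 0% = no signal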). The note with it: H69AR lung tumor cells viability, ATP luminescence, 72 h; at 10 µM; stronger effect = lower value.
Experiment [6] is described as follows: MRP1 drug-resistance reversers in H69AR cells – cell-based, doxorubicin co-treatment, pilot screen (AID 601;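 active = viability loss from added drug above about 55%, and viability with drug at most 40%, in both replicates, limit read from the data, passing the limit was not always enough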). The note with it: CellTiter-Glo, 72 h, at 10 µM; for differential viability (reversal): stronger effect = higher value.
Experiment [7] can be described thus: yeast transport mutant growth inhibition pilot in 384-well plates, post-Golgi transport modulator project (AID 636; in the data active = inhibition above about 31%). The note with it: absorbance 615 nm, about 18 h, stronger effect = higher value.
Experiment [8] can be described thus: growth suppression of yeast trafficking mutant, preliminary HTS, modulators of trafficking downstream of Golgi apparatus project, 1536-format plate, OD 615 nm (AID 637; in the data active = inhibition above about 30%). The note with it: yeast transport mutant growth, absorbance 615 nm, 18 h; stronger effect = higher value.
The nature of experiment [9]: S. cerevisiae growth inhibition in permissive medium (OD615), pilot counter-assay for S. cerevisiae lifespan shortening project, permissive growth control (AID 705). The settings on record: OD615, 24 h, at 10 µM, stronger effect = higher value.
A short description of experiment [10]: S. cerevisiae growth inhibition in restrictive medium, OD615, pilot screen, restrictive growth control, yeast lifespan reduction project (AID 706;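 active = growth inhibition above a set limit, 3 SD over mean compound inhibition, in both replicates, cut at about 43% in these data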;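 note: modified DeaD lifespan yeast strain shifted to restrictive glucose medium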). The note with it: OD615, 48 h, at 10 µM, stronger effect = higher value.
Experiment [11] is described as follows: doxorubicin toxicity protection in MRP-1 cells – H69AR cells, CellTiter-Glo, duplicate, MRP-1 activator project, pilot screen (AID 807;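 active = viability increase at or above a cutoff of the median across tested compounds plus 3 SD, cut at about 8.5% in these data, passing the limit was not always enough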;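 note: compound pretreatment 18-22 h then 72 h combined with doxorubicin; 0% = doxorubicin alone and 100% = vehicle without doxorubicin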). The note with it: H69AR viability with doxorubicin, CellTiter-Glo luminescence; at 10 µM; stronger effect = higher value.
Experiment [12] can be described thus: viability of HCT116 without oncogenic beta-catenin – human colon tumor cells, pilot screen (AID 823;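 active = cell viability at or below a set limit in both duplicate runs, the limit being the all-compound median minus 4 SD, cut at about 23% in these data, passing the limit was not always enough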;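 note: 0% = wells killed by 20 µM Hyamine and 100% = untreated DMSO cell wells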). The note with it: HCT116 beta-catenin knockout viability, CellTiter-Glo, 60 h; at 10 µM; stronger effect = lower value.
Experiment [13] in a line: viability of PTEN-null HCT116 cells – cell-based, HCT116 clonal line, CellTiter-Glo, pilot screen (AID 824;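 active = viability at or below 27.92% in each of two runs, the all-compound median minus 4 SD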;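 note: 0% = 20 µM Hyamine control and 100% = vehicle cell control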). The settings on record: HCT116 PTEN-deleted viability, 60 h, at 10 µM, stronger effect = lower value.
A short description of experiment [14]: RAM pathway blockade in budding yeast – dse1pr::URA3 reporter, 5-FOA selection, pilot screen (AID 869;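 active = inhibition over a set limit, the all-compound mean plus 3 SD, in both replicate runs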;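 note: 0% = DMSO wells with no growth and 100% = 10 µM 1-NA-PP1 with full growth; RAM network block rescues cells from 5-FOA so hits raise OD615 growth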). The note with it: S. cerevisiae dse1pr::URA3 5-FOA growth, OD615, 2 d; at 10 µM; stronger effect = higher value; strain carries analog-sensitive mutant Cbk1 kinase.
Experiment [15] is described as follows: RAM signaling pathway blockade in yeast – S. cerevisiae, Pdr1DBD-CYC8 efflux-inhibited sensitized strain, primary screen (AID 1298;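 active = RAM network inhibition above 8.4% in each of two replicates, 3 SD over the compound average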;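 note: 0% = DMSO untreated cells without growth and 100% = 10 µM 1-NA-PP1 full growth; higher means more yeast growth rescued from 5-FOA killing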). The settings on record: S. cerevisiae cbk1-as DSE1-URA3 strain, 5-FOA growth OD615, 2 d; at 50 µM; stronger effect = higher value.
[16] abbreviates: H69AR cells + 2 uM doxorubicin, measured here: viability with 2 uM doxorubicin, stronger effect = lower value.
The mark [17] stands for this setting: H69AR cells, compound alone cytotoxicity.

Results filed as inconclusive are left out. Calls of active or inactive are those of the source.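 Rule for the calls, unless noted: active = growth inhibition above 25% in both replicates, a cutoff set 3 SD above the mean; inconclusive = above 25% in only one replicate; inactive = the rest.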

For the compound `CCOc1ccc2[nH]c(C)cc(=O)c2c1`, the viability (in general, a read-out of living cells in per cent, often relative to untreated cells) in experiment [1] was 100%; in experiment [3] it was 100% (inactive); in experiment [4] it was 94.8% (inactive); in [5], 108% (inactive); in [6] (setting [16]), 89.6%; in [6] (setting [17]), 108%. In addition, the viability in experiment [12] was 96.7% (inactive); in experiment [13], 88.4% (inactive). The Her2 level in experiment [2] is 100% (inactive). In addition, the differential viability (reversal) in [6] (H69AR cells + 2 uM doxorubicin) is 18.7% (inactive). The figures for the inhibition in [7], in experiment [8] and in experiment [14] were 0% (inactive), -9.02% (inactive) and 2.86% (inactive), respectively. For the same compound, the values for the growth inhibition in [9] and in [10] were -12.8% (inactive) and 3.82% (inactive), respectively. The viability increase in experiment [11] was -2.11% (inactive). In addition, in [15], the RAM network inhibition is 3.45% (inactive).

Take `COc1ccccc1N(CC(=O)NCc1ccccn1)S(C)(=O)=O`: the viability in [1] was 126%; in [3], 126% (inactive); in [4], 89.2% (inactive); in experiment [5] it was 95.7% (inactive); in experiment [6] (setting [16]), 91.6%; in experiment [6] (setting [17]) it was 95.7%. In addition, the viability in experiment [12] was 97.3% (inactive); in [13], 91.5% (inactive). Further, in experiment [2], the Her2 level was 105% (inactive). In addition, in [6] (H69AR cells + 2 uM doxorubicin), the differential viability (reversal) is 4.02% (inactive). In addition, the inhibition (usually the change of the read-out against control, counted positive when it falls) in [7] is -1.3% (inactive); in experiment [8], -1.17% (inactive); in [14] it was 0.815% (inactive). The growth inhibition in [9] is -1.19% (inactive); in experiment [10] it was -24.7% (inactive). The viability increase in experiment [11] is -3.02% (inactive). The RAM network inhibition in experiment [15] was 4.8% (inactive).

As for `Cn1nnnc1SCC(=O)N1CCN(c2ccccc2)CC1`, the viability in [1] is 94.5%; in experiment [3] it was 94.5% (inactive); in experiment [4], 97.4% (inactive); in experiment [5], 87.7% (inactive); in [6] (setting [16]), 78.8%; in [6] (setting [17]), 87.7%. The viability in [12] was 93.1% (inactive); in experiment [13] it was 99.6% (inactive). Moreover, in experiment [2], the Her2 level was 122% (inactive). The differential viability (reversal) in experiment [6] (H69AR cells + 2 uM doxorubicin) was 8.86% (inactive). Further, the inhibition in experiment [7] is 1.92% (inactive); in experiment [8] it was -6.33% (inactive); in [14], 0.735% (inactive). Also, the growth inhibition in [9] was -0.355% (inactive); in experiment [10], -1.68% (inactive). Moreover, in experiment [11], the viability increase was -0.97% (inactive). In experiment [15], the RAM network inhibition was 1.14% (inactive).

Turning to `CCN(CC)CCCNC(=O)c1cn(C)c2ccc(S(=O)(=O)N(C)C)cc2c1=O`, the viability in experiment [1] was 98.5%; in experiment [3], 98.5% (inactive); in [4], 99.2% (inactive); in experiment [5], 99.4% (inactive); in experiment [6] (setting [16]), 96.7%; in experiment [6] (setting [17]) it was 99.4%. Also, the viability was 101% (inactive) in experiment [12] and 98.5% (inactive) in experiment [13]. Also, the Her2 level in experiment [2] was 116% (inactive). In addition, the differential viability (reversal) in experiment [6] (H69AR cells + 2 uM doxorubicin) was 2.72% (inactive). Further, the inhibition is -0.26% (inactive) in experiment [7], 1.5% (inactive) in [8] and 2.21% (inactive) in experiment [14]. Also, the growth inhibition in experiment [9] was -1.33% (inactive); in [10], 8.49% (inactive). In addition, the viability increase in experiment [11] is -0.44% (inactive). Moreover, the RAM network inhibition in experiment [15] was 1.85% (inactive).

On to `CCOC(=O)N1CCN(C(c2ccc(Cl)cc2)c2sc3nc(C)nn3c2O)CC1` (stereo not given), for which the viability was 94% in [1]; 94% (inactive) in experiment [3]; 87.7% (inactive) in experiment [4]; 94.7% (inactive) in experiment [5]; 103% in experiment [6] (setting [16]); 94.7% in [6] (setting [17]). The viability was 98.4% (inactive) in experiment [12] and 106% (inactive) in [13]. Further, the Her2 level in experiment [2] is 89% (inactive). In [6] (H69AR cells + 2 uM doxorubicin), the differential viability (reversal) is -8.7% (inactive). Besides, the results for the inhibition in experiment [7], in experiment [8] and in experiment [14] were -4.67% (inactive), 0.33% (inactive) and 0.72% (inactive), respectively. Further, the growth inhibition in experiment [9] is 1.38% (inactive); in experiment [10], 1.06% (inactive). For the same compound, in [11], the viability increase is 0.03% (inactive). In addition, the RAM network inhibition in experiment [15] was 6.22% (inactive).

The values above are taken from PubChem BioAssay.
